Test systems include DU-145 prostate; K-562 leukemia; MALME-3M melanoma; MDA-MB-231 breast; RXF 393 renal; SF-268 CNS; SF-295 CNS; SF-539 CNS; UACC-257 melanoma; M14 melanoma.
What all share (assay): NCI-60 one-dose screen, 48 h (100 = growth as untreated, 0 = no growth, -100 = all killed)
Settings in all cases: 10 µM unless noted

“And” between values parts separate entries of the source, which are not always exact repeats. Equal entries are not always repeated. The panel holds about 83,000 compounds, 20% with a hit somewhere; the sample as a whole holds those more often.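 Single-concentration screen, 48 h exposure, 96-well plates. Endpoint: percent growth. Below 10 = active.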 The source made the active and inactive calls.

In the case of `CCOC(=O)c1ccc(N2C(=O)C(Cl)(c3ccccc3)C2c2ccco2)cc1` (stereo not given), the growth with DU-145 prostate is 65.4% (inactive); in the experiment on K-562 leukemia, 31.1% (inactive); in the experiment on MALME-3M melanoma, 86.7% (inactive); in the experiment on MDA-MB-231 breast, 80% (inactive); with RXF 393 renal, 99.7% (inactive); in the experiment on SF-268 CNS, 77.8% (inactive). For the same compound, the growth in the experiment with SF-295 CNS was 86.4% (inactive); in the experiment on SF-539 CNS, 96.2% (inactive); with UACC-257 melanoma, 89.7% (inactive); in the experiment on M14 melanoma, 98.7% (inactive).

On to `ON=C(C1CCCCC1)C1CCCCC1`, for which the growth with DU-145 prostate is 107% (inactive); with K-562 leukemia it was 108% (inactive); in the experiment on MALME-3M melanoma it was 91.9% (inactive); with MDA-MB-231 breast, 95.3% (inactive); with RXF 393 renal it was 109% (inactive); in the experiment with SF-268 CNS, 98.1% (inactive). The growth was 105% (inactive) in the experiment with SF-295 CNS, 96.3% (inactive) with SF-539 CNS, 99.5% (inactive) in the experiment with UACC-257 melanoma and 109% (inactive) in the experiment on M14 melanoma.

As to `CCCCOC1NC(=O)NC(=O)C1(F)C(=O)OCC` (stereo not given), the growth is 73% (inactive) and 51.5% (inactive) in the experiment with DU-145 prostate; 88.1% (inactive) and 57.4% (inactive) with K-562 leukemia; 65.7% (inactive) and 65.1% (inactive) in the experiment with MALME-3M melanoma; 92.8% (inactive) and 75% (inactive) in the experiment on MDA-MB-231 breast; 98.1% (inactive) and 82.7% (inactive) in the experiment on RXF 393 renal; 98.8% (inactive) and 83.1% (inactive) in the experiment on SF-268 CNS. The growth with SF-295 CNS was 94.1% (inactive) and 93.7% (inactive); with SF-539 CNS, 11.3% (inactive) and 5.65% (active); in the experiment with UACC-257 melanoma, 77.2% (inactive); in the experiment on M14 melanoma it was 71.4% (inactive) and 71.3% (inactive).

`Cc1cc(=NO)cc(C)n1O`: the growth in the experiment with DU-145 prostate was 101% (inactive); in the experiment on K-562 leukemia, 96.8% (inactive); in the experiment with MALME-3M melanoma it was 112% (inactive); in the experiment with MDA-MB-231 breast, 118% (inactive); with RXF 393 renal, 123% (inactive); in the experiment with SF-268 CNS, 99.2% (inactive). Also, the growth in the experiment on SF-295 CNS is 94.4% (inactive); with SF-539 CNS, 104% (inactive); in the experiment with UACC-257 melanoma, 112% (inactive); in the experiment on M14 melanoma it was 108% (inactive).

Regarding `O=C(/C=C/C=C/c1ccc2c(c1)OCO2)N1CCCCC1`, the growth with DU-145 prostate was 119% (inactive) and 110% (inactive); in the experiment on K-562 leukemia, 90.5% (inactive) and 70.7% (inactive); in the experiment on MALME-3M melanoma, 108% (inactive) and 214% (inactive); in the experiment with MDA-MB-231 breast it was 98.6% (inactive) and 98% (inactive); in the experiment with RXF 393 renal, 105% (inactive) and 110% (inactive); in the experiment with SF-268 CNS it was 114% (inactive) and 99.2% (inactive). Further, the growth with SF-295 CNS was 85.4% (inactive) and 107% (inactive); in the experiment with SF-539 CNS, 109% (inactive) and 101% (inactive); in the experiment with UACC-257 melanoma, 114% (inactive) and 106% (inactive); in the experiment on M14 melanoma, 109% (inactive) and 99.5% (inactive).

For `CCn1c2ccc(N(C)C)cc2c2cc(N(C)C)ccc21`, the growth in the experiment on DU-145 prostate is 108% (inactive); in the experiment with K-562 leukemia, 90.6% (inactive); in the experiment with MALME-3M melanoma it was 111% (inactive); in the experiment with MDA-MB-231 breast it was 83.8% (inactive); with RXF 393 renal, 97.3% (inactive); in the experiment with SF-268 CNS, 92.8% (inactive). Besides, the growth in the experiment on SF-295 CNS was 104% (inactive); in the experiment on SF-539 CNS it was 100% (inactive); with UACC-257 melanoma it was 93% (inactive); with M14 melanoma it was 102% (inactive).

For the compound `CN(C)C(=N)N=C(N)N`, the growth in the experiment with DU-145 prostate was 120% (inactive); in the experiment with K-562 leukemia, 130% (inactive); with MALME-3M melanoma it was 116% (inactive) and 269% (inactive); in the experiment on MDA-MB-231 breast, 95.8% (inactive) and 114% (inactive); with RXF 393 renal, 101% (inactive) and -7.3% (active); in the experiment on SF-268 CNS, 99.9% (inactive) and 103% (inactive). Further, the growth with SF-295 CNS is 113% (inactive) and 178% (inactive); with SF-539 CNS it was 98.5% (inactive) and 109% (inactive); in the experiment with UACC-257 melanoma, 108% (inactive) and -0.171% (active); in the experiment on M14 melanoma, 99.2% (inactive) and 101% (inactive).

As for `Nc1ccc(Cl)c(S(=O)(=O)O)c1`, the growth in the experiment on DU-145 prostate was 105% (inactive); in the experiment on K-562 leukemia it was 104% (inactive); with MALME-3M melanoma, 112% (inactive); in the experiment on MDA-MB-231 breast it was 111% (inactive); with RXF 393 renal, 95.1% (inactive); with SF-268 CNS, 102% (inactive). The growth in the experiment on SF-295 CNS was 112% (inactive); in the experiment on SF-539 CNS, 94.3% (inactive); in the experiment with UACC-257 melanoma, 98.8% (inactive); with M14 melanoma, 98.9% (inactive).

On to `O=[N+]([O-])c1cccc2ccc(N/N=C/c3ccccc3O)nc12`, for which the growth was 88.7% (inactive) and 107% (inactive) with DU-145 prostate; 19.9% (inactive) and 49.1% (inactive) with K-562 leukemia; 96.2% (inactive) and 100% (inactive) with MALME-3M melanoma; 72.6% (inactive) and 84.5% (inactive) in the experiment with MDA-MB-231 breast; 84.6% (inactive) in the experiment on RXF 393 renal; 106% (inactive) and 99.2% (inactive) with SF-268 CNS. Besides, the growth was 104% (inactive) and 102% (inactive) in the experiment with SF-295 CNS; 90.9% (inactive) and 101% (inactive) in the experiment on SF-539 CNS; 92.1% (inactive) and 85.4% (inactive) in the experiment on UACC-257 melanoma; 88.9% (inactive) and 107% (inactive) with M14 melanoma.

With `O=C1C(=O)c2ccccc2C(O)=C1CC=C(Cl)Cl`, the growth in the experiment on DU-145 prostate was 68% (inactive) and 63.4% (inactive); in the experiment on K-562 leukemia, 31% (inactive) and 33% (inactive); in the experiment on MALME-3M melanoma it was 68.5% (inactive) and 69.2% (inactive); in the experiment with MDA-MB-231 breast it was 72.8% (inactive) and 71.8% (inactive); in the experiment on RXF 393 renal, 51.8% (inactive) and 71.7% (inactive); in the experiment with SF-268 CNS, 45.2% (inactive) and 53.9% (inactive). In addition, the growth in the experiment on SF-295 CNS is 38.5% (inactive) and 14.4% (inactive); in the experiment on SF-539 CNS, 44.7% (inactive) and 55.6% (inactive); with UACC-257 melanoma, 43.2% (inactive) and 74.3% (inactive); with M14 melanoma it was 57.3% (inactive) and 69% (inactive).

Source of the values: PubChem BioAssay (NCI).
